Values joined by “and” are separate entries in the source; they are usually repeats but may differ in a detail not shown here. Equal values may be shown once. The source holds several records for some structures; these can differ, active in one and inactive in another. Active and inactive are the calls of the source. How the source made its calls: active means hit-call score of the fitted dose curve at least 0.9, where 1 is the maximum; inactive means score below 0.9.

One assay can be described thus: BSK_3C_VCAM1: BioMAP Diversity Plus: 3C Assay for Vascular cell adhesion molecule 1 (VCAM1) Biomarker Activity (AID 2282999). The following applies: BioMAP 3C HUVEC, VCAM1 ELISA, cytokine-stimulated; actives raise or lower the signal. Summed up: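 Vascular primary endothelium (human umbilical vein) was exposed to chemicals and assayed 24 h later. VCAM-1 levels came from ELISA, with DMSO serving as baseline for bidirectional fitting.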
Regarding `CCCCCOC(=O)c1ccccc1C(=O)OCCCCC`, the AC50 (commonly the concentration giving half of the maximal activity seen) is 20 µM (active).
On to `c1ccc(C2CO2)cc1` (stereo not drawn), for which the outcome was inactive.
On to `Clc1ccccc1Cl`, for which the outcome was inactive.
In the case of `Brc1ccc(Oc2ccccc2)cc1`, the outcome was inactive.
As for `[Cl-].[Cl-].[Hg+2]`, the AC50 is 20 µM (active).
Regarding `CN(C)[C@@H]1C(=O)C(C(N)=O)=C(O)[C@@]2(O)C(=O)C3=C(O)c4c(O)cccc4[C@@](C)(O)[C@H]3C[C@@H]12`, the result was inactive.
Take `Oc1ccc2ccc3cccc4ccc1c2c34`: the AC50 is 35.4 µM (active).
Take `[As]#[In]`: the result was inactive.
As to `ClCCOCCCl`, the outcome was inactive.
On to `CN(C)C(=O)Nc1ccc(Cl)cc1`, for which the outcome was inactive.
As for `CCNS(=O)(=O)C(F)(F)C(F)(F)C(F)(F)C(F)(F)C(F)(F)C(F)(F)C(F)(F)C(F)(F)F`, the half-maximal activity concentration (AC50) is 14.8 µM (active) and the result was inactive.
For `O=[N+]([O-])C(Br)(CO)CO`, the AC50 is 31.1 µM (active).
`Cn1cc(-c2ccccc2)c(=O)c(-c2cccc(C(F)(F)F)c2)c1`: the outcome was inactive.
On to `CC(C)N(Cc1ccccc1)C(=O)C(C)(C)C`, for which the result was inactive.
The same measure, in the same setting: under `O=C(Nc1ccccc1)c1ccccc1I` stands “inactive”.
Regarding `C[C@]12C=CC3=C4CCC(=O)C=C4CC[C@H]3[C@@H]1CC[C@@H]2O`, the AC50 was 9.42 µM (active).
For `CNC(=O)Oc1cccc2c1OC(C)(C)C2`, the outcome was inactive.
For `CN(C)c1ccccc1`, the outcome was inactive.
`CN(C)c1ccc(C(=O)c2ccc(N(C)C)cc2)cc1`: the result was inactive.
Consider `O=C(O)C1C2CCC(O2)C1C(=O)O` (stereo not drawn), for which the AC50 is 21 µM (active).
Consider `CCCCCCCCn1sccc1=O`, for which the AC50 was 9.3 µM (active).
For the molecule `c1ccc(N=Nc2ccccc2)cc1`, the result was inactive.
Turning to `ClC1=C(Cl)C2(Cl)C3C(Cl)C=CC3C1(Cl)C2(Cl)Cl` (stereo not drawn), the concentration at half-maximal activity (AC50) is 30.8 µM (active).
Turning to `CC(C)(OOC(C)(C)c1ccccc1)c1ccccc1`, the AC50 is 27.7 µM (active).
Turning to `c1ccc(NNc2ccccc2)cc1`, the result was inactive.
For the molecule `O=[N+]([O-])c1ccc(Oc2ccc(Cl)cc2Cl)cc1`, the outcome was inactive.
For the molecule `O=C(N[C@H](c1ccccc1)[C@@H]1CN2CCC1CC2)c1c(Cl)ccc(C(F)(F)F)c1Cl`, the result was inactive.
Still for that read-out and setting: under `CC(C)(C)C(O)(CCc1ccc(Cl)cc1)Cn1cncn1` (stereo not drawn) stands “inactive”.

The nature of the next assay: BSK_4H_Eotaxin3: BioMAP Diversity Plus: 4H Assay for Eotaxin 3 Biomarker Activity (AID 2283000).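 On outcome: CCL26 protein level quantified by ELISA in parallel with SRB cytotoxicity check.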 Particulars: primary human endothelial cells (HUVEC); actives raise or lower the signal. In a few lines: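 Endothelial primary cells (human umbilical vein) exposed to compound for 24 h. ELISA detection of Eotaxin-3.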
Regarding `CCCCCOC(=O)c1ccccc1C(=O)OCCCCC`, the AC50 was 20 µM (active).
For the molecule `c1ccc(C2CO2)cc1` (stereo not drawn), the result was inactive.
Regarding `Clc1ccccc1Cl`, the outcome was inactive.
For the molecule `Brc1ccc(Oc2ccccc2)cc1`, the outcome was inactive.
Consider `[Cl-].[Cl-].[Hg+2]`, for which the AC50 was 30.9 µM (active).
As to `CN(C)[C@@H]1C(=O)C(C(N)=O)=C(O)[C@@]2(O)C(=O)C3=C(O)c4c(O)cccc4[C@@](C)(O)[C@H]3C[C@@H]12`, the result was inactive.
For `Oc1ccc2ccc3cccc4ccc1c2c34`, the AC50 was 28.6 µM (active).
Consider `[As]#[In]`, for which the outcome was inactive.
For the molecule `ClCCOCCCl`, the result was inactive.
With `CN(C)C(=O)Nc1ccc(Cl)cc1`, the outcome was inactive.
As to `CCNS(=O)(=O)C(F)(F)C(F)(F)C(F)(F)C(F)(F)C(F)(F)C(F)(F)C(F)(F)C(F)(F)F`, the AC50 was 22.4 µM (active) and 17 µM (active); the result was inactive.
Consider `O=[N+]([O-])C(Br)(CO)CO`, for which the concentration at half-maximal activity (AC50) was 27.7 µM (active).
`Cn1cc(-c2ccccc2)c(=O)c(-c2cccc(C(F)(F)F)c2)c1`: the result was inactive.
Consider `CC(C)N(Cc1ccccc1)C(=O)C(C)(C)C`, for which the outcome was inactive.
Take `O=C(Nc1ccccc1)c1ccccc1I`: the result was inactive.
Regarding `C[C@]12C=CC3=C4CCC(=O)C=C4CC[C@H]3[C@@H]1CC[C@@H]2O`, the outcome was inactive.
`CNC(=O)Oc1cccc2c1OC(C)(C)C2`: the result was inactive.
Same read-out and setting: for `CN(C)c1ccccc1` the value was “inactive”.
With `CN(C)c1ccc(C(=O)c2ccc(N(C)C)cc2)cc1`, the result was inactive.
Still for that read-out and setting: for `O=C(O)C1C2CCC(O2)C1C(=O)O` (stereo not drawn) the value was “inactive”.
For the molecule `CCCCCCCCn1sccc1=O`, the AC50 was 9.13 µM (active).
Consider `c1ccc(N=Nc2ccccc2)cc1`, for which the result was inactive.
Regarding `ClC1=C(Cl)C2(Cl)C3C(Cl)C=CC3C1(Cl)C2(Cl)Cl` (stereo not drawn), the AC50 was 29.9 µM (active).
Consider `CC(C)(OOC(C)(C)c1ccccc1)c1ccccc1`, for which the AC50 is 29.9 µM (active).
Regarding `c1ccc(NNc2ccccc2)cc1`, the result was inactive.
Turning to `O=[N+]([O-])c1ccc(Oc2ccc(Cl)cc2Cl)cc1`, the AC50 was 33.6 µM (active).
As to `O=C(N[C@H](c1ccccc1)[C@@H]1CN2CCC1CC2)c1c(Cl)ccc(C(F)(F)F)c1Cl`, the result was inactive.
For `CC(C)(C)C(O)(CCc1ccc(Cl)cc1)Cn1cncn1` (stereo not drawn), the result was inactive.
